Compound activity (PubChem)
Hits are enriched below; roughly 15% of the tested compounds scored in any of these assays.
HCMV inh: human cytomegalovirus inhibition | HFF cells, HCMV-luciferase reporter, 72 h; hits give low values | activity change, negative = inhibition, % at 57.5 µM | 4.5% of 410,000 active; in the data active = activity change below about -60%; inconclusive = no clear call, values can overlap the other calls; inactive = above about -39%
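Screen run at 2 compound doses on HFFs infected with reporter HCMV, MOI 1 PFU/cell. Luciferase activity from cell lysates at 72 h post infection gave inhibition relative to buffer-only and Salinomycin wells.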
Sm TGR block: blocks Schistosoma mansoni thioredoxin glutathione reductase. Potency, µM (series often up to 114 µM), usual class: inhibitors. Q962Y6. purified TGR, DTNB reduction, TNB absorbance 405 nm. AID 485364. 3% of 360,000 active; note: nearly all actives have a fitted effect of over 60% in size
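Kinetic colorimetric format: TGR-catalysed, NADPH-driven DTNB reduction monitored via TNB absorbance. Enzyme dispensed at 20 nM; compound exposure 15 min at room temperature before reaction start.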
Pf growth 96h: P. falciparum growth inhibition at 96 hours; P. falciparum luciferase reporter growth, 96 h; Potency, µM (highest dose often 28.7 µM), most hits filed as inhibitors; 6.9% of 320,000 active; AID 504834
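96 h incubation, 37 C, 5% CO2, of luciferase-reporter P. falciparum-infected RBCs (2% hematocrit, 0.05% parasitemia final) with test compounds; endpoint luminescence.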
Pf growth 48h: P. falciparum growth inhibition at 48 hours (one generation); Potency, µM (highest dose often 28.7 µM), actives largely listed as inhibitors; 5.9% of 310,000 active; P. falciparum luciferase growth in erythrocytes, 48 h
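A one-generation exposure of luciferase-tagged malaria parasites in RPMI 1640/Albumax erythrocyte culture, 37 C and 5% CO2. Inhibition is inferred from decreased luminescence after adding detection reagent.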
SARS PLpro yeast: inhibitors of SARS-CoV papain-like protease in yeast. 0.19% of 330,000 active. S. cerevisiae expressing SARS-CoV PLpro, growth rescue. Potency, µM (series often up to 32.9 µM), most hits filed as activators; calls by dose curve; note: nearly all actives have a fitted effect of over 55% in size
HCV inhibitor: blocks hepatitis C virus. Huh7.5.1 HCVcc-Cre infection, luciferase reporter, 44 h. Potency, µM (doses to about 41.8 µM), actives largely listed as inhibitors. 3.4% of 340,000 active. AID 651820
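Luciferase read-out (15 sec integration) after a 15 min room-temperature substrate step quantifies HCVcc-Cre infection. Cells, 1,000 per well, had compound added 4 h post-plating, then virus at ~0.5 moi, and were cultured 44 h.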
Hits are given with their value; [ ] = another dose, or the depositor's remark. Unless noted, calls come from the whole dose curve; as a rule, active = well fitted curve in the direction sought with a large enough effect; inconclusive = small, poorly fitted or top-dose-only effect, or another doubt; inactive = no such curve, though single readings can be large; an effect the other way counts as inactive or inconclusive.

`N=C(CC1CC(=O)NC(=O)C1)C1=C(O)CCCC1=O` gave HCMV inh inactive, Sm TGR block inactive, Pf growth 96h inactive, Pf growth 48h inactive, SARS PLpro yeast inconclusive and HCV inhibitor inactive.
`COc1ccc(C(=O)Nc2ccccc2)cc1S(=O)(=O)NCc1ccco1` gave HCMV inh inactive, Sm TGR block 44.7µM, Pf growth 96h inactive, Pf growth 48h inactive, SARS PLpro yeast inactive and HCV inhibitor inactive.
`Cc1ccc(S(=O)(=O)Nc2ccc(-c3cn4ccc(C)cc4n3)cc2)cc1` gave HCMV inh inconclusive, Sm TGR block inactive, Pf growth 96h inactive, Pf growth 48h 1.65µM, SARS PLpro yeast inactive and HCV inhibitor inconclusive.
`COCCNC(=S)N1CCN(Cc2cccc(OC)c2)CC1` gave HCMV inh inactive, Pf growth 96h inconclusive, Pf growth 48h inactive, SARS PLpro yeast inactive and HCV inhibitor inactive.
`O=C1/C(=C\c2cc3c(cc2Cl)OCO3)N2CCC1CC2` gave HCMV inh inconclusive, Sm TGR block inactive, Pf growth 96h 5.9µM, Pf growth 48h inactive, SARS PLpro yeast inactive and HCV inhibitor inactive.
For CCN(CC)c1cc(C)c2cc(NC(=O)/C=C/c3cc(OC)c(OC)c(OC)c3)ccc2n1 the results were HCMV inh -99.8 and Sm TGR block inactive.
For COc1ccccc1-c1cc(C(=O)Nc2c(C)nn(Cc3ccc(Cl)cc3)c2C)no1 the results were HCMV inh -74 and Sm TGR block inactive.
For Cc1c(C)c2cc(Cl)c(OCC(=O)NC3CC(C)(C)NC(C)(C)C3)cc2oc1=O the results were HCMV inh inactive, Sm TGR block inactive, Pf growth 96h inconclusive, Pf growth 48h inconclusive, SARS PLpro yeast inactive and HCV inhibitor inconclusive.
`CCC(=O)N1CCC2(CC1)Oc1ccc(F)cc1C(=O)C21CC(c2ccccc2)=NO1` (stereo not drawn) gave HCMV inh inactive, Sm TGR block 50.1µM, Pf growth 96h inconclusive, Pf growth 48h inactive, SARS PLpro yeast inactive and HCV inhibitor inactive[8.37 µM].
CC(=O)Nc1cccc(-c2nnc(SCC(=O)c3cc([N+](=O)[O-])ccc3Cl)o2)c1 was read as HCMV inh inconclusive and Sm TGR block inactive.
COc1ccc(OC)c(-c2cc(C(=O)Nc3c(C)nn(Cc4ccc(C)cc4)c3C)no2)c1 was read as HCMV inh inactive and Sm TGR block inactive.
For Cc1nn(C)c2c1c(-c1ccccc1)cc(=O)n2C(C)C(=O)NCCc1ccc(Cl)cc1 (stereo not drawn) the results were HCMV inh inactive and Sm TGR block inactive.
Screening CCCCc1cc(=O)oc2cc(OCC(=O)NCc3ccccn3)ccc12 returned HCMV inh inactive, Sm TGR block inactive, Pf growth 96h inactive, Pf growth 48h inactive, SARS PLpro yeast inactive and HCV inhibitor inactive.
Screening COc1ccc(N(CCC(=O)O)S(=O)(=O)c2ccc(C)cc2C)cc1 returned HCMV inh inactive, Sm TGR block inactive, Pf growth 96h inactive, Pf growth 48h inactive, SARS PLpro yeast inactive and HCV inhibitor inactive.
CCN(CC)c1cc2nc(C)n(Cc3ccccc3)c(=O)c2cc1NC(=O)C1CC1 was read as HCMV inh inactive, Sm TGR block inactive, Pf growth 96h inactive, Pf growth 48h 7.4µM, SARS PLpro yeast inactive and HCV inhibitor inconclusive.
`O=C1C2CCCN2C(c2ccccc2F)N1c1ccc(Cl)cc1` (stereo not drawn) gave HCMV inh -63.8, Sm TGR block inactive, Pf growth 96h inconclusive, Pf growth 48h inactive, SARS PLpro yeast inactive and HCV inhibitor inactive.
For CC(=O)N1CCN(c2cc(-c3ccccc3)nc3cc(-c4cccc(Cl)c4)nn23)CC1 the results were HCMV inh -89.
For CCc1nc2ccc(C(=O)NCCC(C)C)cn2c1N(CCN(C)C)CC1CC1 the results were HCMV inh inactive.
